In PubChem BioAssay (NCATS):
Results filed as inconclusive are left out. Where a call stands in place of a potency, no number is given. Calls of active or inactive are those of the source. Calls follow the shape of the dose curve; as a rule, active = well fitted curve in the direction sought with a large enough effect; inconclusive = small, poorly fitted or top-dose-only effect, or another doubt; inactive = no such curve, though single readings can be large; an effect the other way counts as inactive or inconclusive.

How the values were obtained:
[1] = target: Arylsulfatase A (Homo sapiens) (UniProt P15289); experiment: qHTS screen for enhancers of Arylsulfatase A (ASA1): LOPAC Validation Assay (AID 720538); details: ASA enzyme activity, LOPAC qHTS enhancer assay; series mostly up to 57.5 µM
Method in brief: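 First, ASA-I179S fibroblasts from an MLD patient adhered for 6 hrs. Next, compounds were added for 48h. Then pNCS substrate (0.5mM final) with lysis buffer reacted 14h at room temperature before NaOH stop and fluorescence measurement.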

[2] = qHTS for compounds that reverse cellular toxicity of Amyloid beta (A-beta) peptide in yeast: LOPAC Validation Assay (AID 720559); details: yeast expressing A-beta; series mostly up to 46.1 µM
Method in brief: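 Activity is expressed relative to DMSO and an equimolar ferric chloride/clioquinol mix. Compounds were pinned into medium with A-beta-expressing yeast, grown 48 hr at 30 C, then read by absorbance at 600 nm.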

[3] = qHTS for Activators of Parkin Expression: LOPAC Validation Assay (NLuc Reporter) (AID 720572); details: Parkin promoter NanoLuc reporter cells, luminescence; series mostly up to 46.1 µM
Method in brief: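 Neuronal line stably carrying a FLuc/NLuc coincidence reporter under the Parkin promoter, seeded 24 h, then dosed in 7-point series for 24 h at 37 C. NLuc luminescence read after FLuc; normalized to DMSO and positive control (100%).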

[4] = qHTS for Activators of Parkin Expression: LOPAC Validation Assay (FLuc Reporter) (AID 720573; also: potency is read from the fitted curve at half-maximal effect); details: Cell line, PRKN promoter firefly luciferase reporter; series mostly up to 46.1 µM
Method in brief: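 A neuronal cell line harbouring FLuc and NLuc reporters behind the Parkin promoter was exposed to compounds for 24 h. Firefly luciferase signal, measured after 10 min with detection reagent, was scaled to DMSO and positive-control wells.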

Chain of Arylsulfatase A (Homo sapiens) (P15289 whole entry, looked up): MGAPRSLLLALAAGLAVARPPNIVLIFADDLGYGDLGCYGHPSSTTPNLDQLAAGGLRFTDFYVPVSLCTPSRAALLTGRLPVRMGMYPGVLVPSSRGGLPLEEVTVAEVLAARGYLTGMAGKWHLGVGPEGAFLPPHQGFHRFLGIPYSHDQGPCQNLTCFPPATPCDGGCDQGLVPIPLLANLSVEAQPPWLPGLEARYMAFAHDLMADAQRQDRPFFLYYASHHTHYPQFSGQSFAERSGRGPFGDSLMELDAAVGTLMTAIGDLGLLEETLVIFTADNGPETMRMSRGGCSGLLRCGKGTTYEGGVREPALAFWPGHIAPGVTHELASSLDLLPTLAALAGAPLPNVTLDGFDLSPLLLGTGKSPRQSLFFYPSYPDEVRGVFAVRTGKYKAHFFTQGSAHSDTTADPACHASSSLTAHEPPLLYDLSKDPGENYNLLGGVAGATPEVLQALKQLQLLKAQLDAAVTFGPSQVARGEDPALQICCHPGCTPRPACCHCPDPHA

Row | Compound | Potency [1] | outcome [2] | Potency [3] | Potency [4]
1 | Cn1c(=O)c2[nH]c(C3CCCC3)nc2n(C)c1=O | inactive | inactive | inactive | inactive
2 | C[N+](C)(C)CC=O | inactive | inactive | – | inactive
3 | CN1CC(O)C(O)C(O)C1CO (stereo not drawn) | inactive | inactive | – | inactive
4 | CCCC[C@@]1(C2CCCC2)Cc2cc(OCC(=O)O)c(Cl)c(Cl)c2C1=O | inactive | inactive | – | inactive
5 | CCCCC[C@H](CC(=O)NO)C(=O)N[C@H](C(=O)N1CCC[C@H]1CO)C(C)C | inactive | inactive | – | inactive
6 | NC(=Nc1ccccc1)NC(=O)c1nc(Cl)c(N)nc1N | inactive | inactive | – | 8.2 µM (active)
7 | CCC1(O)CC2CN(CCc3c([nH]c4ccccc34)[C@@](C(=O)OC)(c3cc4c(cc3OC)N(C=O)C3[C@]45CCN4CC=C[C@@](CC)([C@@H](OC(C)=O)[C@]3(O)C(=O)OC)[C@H]45)C2)C1 (stereo partly drawn) | inactive | inactive | inactive | inactive
8 | C[C@@]1(C2CCCC2)Cc2cc(OCC(=O)O)c(Cl)c(Cl)c2C1=O | inactive | inactive | – | inactive
9 | Cc1nc(N=Nc2ccc(C(=O)O)cc2)c(COP(=O)(O)O)c(C=O)c1O | inactive | inactive | – | inactive
10 | CC(=O)N[C@@H](Cc1c[nH]c2ccccc12)C(=O)OCc1cc(C(F)(F)F)cc(C(F)(F)F)c1 | inactive | inactive | – | inactive
11 | O=C(O)c1cc(=O)cc(C(=O)O)[nH]1 | inactive | inactive | inactive | inactive
12 | O=C(O)[C@H]1NCCC[C@H]1C(=O)O | inactive | inactive | – | inactive
13 | NCCS(=O)O | inactive | inactive | inactive | inactive
14 | C=CCN1CCc2cc(O)c(O)cc2C(c2ccccc2)C1 (stereo not drawn) | inactive | inactive | – | inactive
15 | O=c1cc(O)cc(/C=C/c2ccc(O)c(O)c2)o1 | inactive | inactive | – | inactive
16 | O[Si](CCCN1CCCCC1)(c1ccc(F)cc1)C1CCCCC1 (stereo not drawn) | inactive | inactive | inactive | inactive
17 | CC(=O)NNC(=O)N1Cc2ccccc2Oc2ccc(Cl)cc21 | inactive | inactive | inactive | inactive
18 | CCN(CC)CCCCCCCCOC(=O)c1cc(OC)c(OC)c(OC)c1 | inactive | inactive | inactive | inactive
19 | Cc1cccc(C)c1OCC(N)C(C)C (stereo not drawn) | inactive | inactive | inactive | inactive
20 | CCCCOC(=O)NS(=O)(=O)c1sc(CC(C)C)cc1-c1ccc(Cn2c(CC)nc3c(C)cc(C)nc32)cc1 | inactive | inactive | – | inactive
21 | Brc1c(Br)c(Br)c2[nH]cnc2c1Br | inactive | inactive | – | inactive
22 | O=c1[nH]c2ccccc2c2ccccc12 | inactive | inactive | – | inactive
23 | NCCNS(=O)(=O)c1cccc2c(Cl)cccc12 | inactive | inactive | – | inactive

Row | Compound | Potency [1] | outcome [2] | Potency [3] | Potency [4]
24 | CC(C)NCC(O)COc1ccc(CC(N)=O)cc1 (stereo not drawn) | inactive | inactive | inactive | inactive
25 | CN(C)CCCc1cc(C(=O)Nc2ccc(-c3ccncc3)cc2)ccc1O | inactive | inactive | – | inactive
26 | C=CC1(C)CC(=O)C2(O)C(C)(O1)C(OC(C)=O)C(O)C1C(C)(C)CCC(O)C12C (stereo not drawn) | inactive | inactive | – | inactive
27 | CCN1C(=O)C=CC1=O | inactive | inactive | – | inactive
28 | CC(N)(C(=O)O)c1ccc(C(=O)O)cc1 (stereo not drawn) | inactive | inactive | – | inactive
29 | O=c1[nH]c(=S)[nH]c(-c2ccccc2)c1Cc1c(O)ccc2ccccc12 | inactive | inactive | – | inactive
30 | C=CCNc1ncnc2ccc(Br)cc12 | inactive | inactive | inactive | inactive
31 | c1ccc2c(c1)CCC[C@H]2Nc1nc2ccccc2[nH]1 | inactive | inactive | – | inactive
32 | Cn1cc(C(=O)OCC2CCN(CCNS(C)(=O)=O)CC2)c2ccccc21 | inactive | inactive | – | inactive
33 | O=C(O)C1CCCNC1 (stereo not drawn) | – | inactive | inactive | inactive
34 | O=C(O)Cc1c[nH]c2ccc(O)cc12 | – | inactive | inactive | inactive
35 | NCC(O)(CS(=O)(=O)O)c1ccc(Cl)cc1 (stereo not drawn) | – | inactive | inactive | inactive
36 | Cc1nc2c(OCc3ccccc3)cccn2c1CC#N | – | inactive | inactive | inactive
37 | NC1(C(=O)O)CCCCC1 | – | inactive | inactive | inactive
38 | c1ccc2c(c1)CC(N1CCN(c3cccc4c3OCCO4)CC1)C2 | – | inactive | inactive | inactive
39 | NC(N)=NC(N)=Nc1cccc(Cl)c1 | – | inactive | inactive | inactive
40 | O=C1NC(=O)c2cc(Nc3ccccc3)c(Nc3ccccc3)cc21 | – | inactive | inactive | inactive
41 | COC(=O)C1=C(C)NC(C)=C([N+](=O)[O-])C1c1ccccc1C(F)(F)F (stereo not drawn) | – | inactive | inactive | inactive
42 | COc1ccc(-c2cc3ncc(C)n3c(Nc3ncccc3C(N)=O)n2)cc1OC | – | inactive | inactive | inactive
43 | Oc1cc(O)c2c(c1)O[C@H](c1ccc(O)c(O)c1)[C@@H](O)C2 | – | inactive | inactive | inactive
44 | CCCCS(=N)(=O)CC[C@H](N)C(=O)O (stereo partly drawn) | – | inactive | inactive | inactive
45 | O=C(O)C1CCNCC1 | – | inactive | inactive | inactive
46 | O=c1[nH]c2cc(Cl)ccc2c(O)c1-c1ccc(Oc2ccccc2)cc1 | – | inactive | inactive | inactive

Row | Compound | Potency [1] | outcome [2] | Potency [3] | Potency [4]
47 | CCCN(CCc1ccccc1)C1CCc2c(O)cccc2C1 (stereo not drawn) | – | inactive | inactive | inactive
48 | COc1cc([C@@H]2c3cc4c(cc3[C@H](O)C3COC(=O)[C@@H]32)OCO4)cc(OC)c1OC (stereo partly drawn) | – | inactive | inactive | inactive
49 | CCCn1c(=O)c2[nH]c(-c3ccc(S(=O)(=O)O)cc3)nc2n(CCC)c1=O | – | inactive | inactive | inactive
50 | N=C(N)c1ccccc1 | – | inactive | inactive | inactive
51 | O=S(=O)(c1cccc2c(Cl)cccc12)N1CCCNCC1 | – | inactive | inactive | inactive
52 | CC[N+](CC)(CC)CC(=O)Nc1c(C)cccc1C | – | inactive | inactive | inactive
53 | Cn1ccnc1 | – | inactive | inactive | inactive
54 | COc1ccc(-c2ccc(N)[n+](CCCC(=O)O)n2)cc1 | – | inactive | inactive | inactive
55 | OC1(c2ccc(Cl)cc2)CCN(Cc2c[nH]c3ccccc23)CC1 | – | inactive | inactive | inactive
56 | Nc1nc2ccc(Cl)cc2c2nc(-c3ccco3)nn12 | – | inactive | inactive | inactive
57 | Nc1nc2c(cnn2CCc2ccccc2)c2nc(-c3ccco3)nn12 | – | inactive | inactive | –
58 | O=C(O)C1=CC(=C(c2ccc(O)c(C(=O)O)c2)c2ccc(O)c(C(=O)O)c2)C=CC1=O | – | inactive | inactive | inactive
59 | CCN(CC)CCOC(=O)c1cc(Cl)c(N)cc1OC | – | inactive | inactive | inactive
60 | CSC(=N)N | – | inactive | inactive | inactive
61 | C#CC(N)CCC(=O)O (stereo not drawn) | – | inactive | inactive | inactive
62 | CC(C)[C@@H]1CC[C@@H](C)C[C@@H]1P(=O)(c1ccccc1)c1ccccc1 | – | inactive | inactive | inactive
63 | O=C1Nc2ccc(I)cc2/C1=C/c1cc(Br)c(O)c(Br)c1 | – | inactive | inactive | inactive
64 | O=[N+]([O-])c1cccc2cn[nH]c12 | – | inactive | inactive | inactive
65 | O=c1[nH]c(=O)c2nc3ccccc3nc2[nH]1 | – | inactive | inactive | inactive
66 | NC(Cc1cccc(-c2ccccc2CP(=O)(O)O)c1)C(=O)O (stereo not drawn) | – | inactive | inactive | inactive
67 | Cc1ccccc1/C=C/C1=NCCN1 | – | inactive | inactive | inactive
68 | CC(C)(C)c1ccc(/C=C/C(=O)Nc2ccc3c(c2)OCCO3)cc1 | – | inactive | inactive | inactive
69 | N#Cc1cc([N+](=O)[O-])c2sc(C(N)=O)[n+]([O-])c2c1 | – | inactive | inactive | inactive

Row | Compound | Potency [1] | outcome [2] | Potency [3] | Potency [4]
70 | O=c1cc(-c2ccccc2)[nH]c2nc(Cl)ccc12 | – | inactive | inactive | inactive
71 | N#C/C(=C\c1ccc(O)c(O)c1)C(=O)NCCc1ccccc1 | – | inactive | inactive | inactive
72 | COc1ccc2c(c1)c(CC(=O)O)c(C)n2Cc1ccc(Cl)cc1 | – | inactive | – | inactive
73 | C[C@]12C=CC(=O)C=C1CC[C@@H]1C2=CC[C@]2(C)[C@@H](C(=O)CN3CCN(c4cc(N5CCCC5)nc(N5CCCC5)n4)CC3)CC[C@@H]12 | – | inactive | – | inactive
74 | CCCCCCCC/C=C\CCCCCCCC(=O)NCCc1ccc(O)c(O)c1 | – | – | – | inactive
75 | CC(C)NC[C@H](O)COc1cccc2ccccc12 | – | – | inactive | inactive
76 | Cn1c(=O)c2c(nc(/C=C/c3cccc(Cl)c3)n2C)n(C)c1=O | – | inactive | inactive | inactive
77 | NC(N)=[N+]1CCc2ccccc2C1 | – | – | inactive | inactive
78 | O=C(O)CCC/C=C\C[C@@H]1[C@@H](/C=C/[C@H](O)C2Cc3ccccc3C2)[C@@H](F)C[C@@H]1O | – | inactive | – | inactive
79 | O=C1OC(=O)C2C3CCC(O3)C12 (stereo not drawn) | – | inactive | inactive | inactive
80 | C=CCN1CCc2c(cc(O)c(O)c2Cl)C(c2ccccc2)C1 (stereo not drawn) | – | inactive | inactive | inactive
81 | N[C@@H](Cc1c[nH]c2ccccc12)C(=O)O | – | inactive | inactive | inactive
82 | Nc1ncnc2c1c(-c1ccc(Oc3ccccc3)cc1)cn2C1CCCC1 | – | inactive | – | inactive
83 | NC(N)=NC(N)=Nc1ccccc1 | – | inactive | – | inactive
84 | Cc1nc(N=Nc2cc(S(=O)(=O)O)c3cc([N+](=O)[O-])cc(S(=O)(=O)O)c3c2)c(COP(=O)(O)O)c(C=O)c1O | – | – | inactive | inactive
85 | NC(=O)CNCCC(c1ccccc1)c1ccccc1 | – | inactive | – | inactive
86 | NC(=O)CC[C@H](N)C(=O)O | – | inactive | – | inactive
87 | COc1ccc(C(=O)NCc2cccnc2)cc1C(=O)NCc1cccnc1 | – | inactive | inactive | inactive
88 | CCCCCCCCCC[Si](C)(C)CCC(=O)NC(Cc1ccc(C)cc1)c1ccccc1 (stereo not drawn) | – | inactive | inactive | inactive
89 | CC(C)(C)NCC(O)COc1cccc2[nH]c(=O)[nH]c12 (stereo not drawn) | – | inactive | – | inactive
